# Data reported in PMC7819943, “Rice protein-binding microarrays: a tool to detect cis-acting elements near promoter regions in rice”.
# Whole data set: some 68,000 sequences, median “fluorescence intensity (a.u.)” near 9,100, cut for the highest 2% near 16,000. This is one part of a sample in which the highest values are shown more often than they occur.
# Biological target: OsWRKY34 (Oryza sativa, UniProt Q0JBA9 1-250)
# Experiment: protein-binding microarray (RPBM); PBS, 2% BSA, 51.3 ng/ul salmon testes DNA, 50 uM zinc acetate, 200 nM TF, 25 C, 1 h; high values mean tight binding
# Conditions: protein: recombinant; tags: N-terminal polyhistidine and DsRed monomer fusion (pET32a); label: CyDye5-dUTP incorporated in the synthesized complementary strand; 3' TTTTT single-stranded linker to array surface; dsDNA, one strand shown
# How it was run: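 Transcription factors, each fused N-terminally to a polyhistidine tag and DsRed, were expressed in E. coli BL21-CodonPlus and purified on Ni–NTA. A custom Agilent array was made double-stranded by primer extension with Cy5-dUTP and blocked with 2% BSA. It was incubated with 200 nM protein in PBS, 2% BSA, salmon testes DNA and 50 µM zinc acetate at 25 °C for 1 h, then washed. The binding signal is per-feature fluorescence intensity (arbitrary units) read on an Axon 4000B scanner.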
# Chain of OsWRKY34 (Q0JBA9 entry or part of it): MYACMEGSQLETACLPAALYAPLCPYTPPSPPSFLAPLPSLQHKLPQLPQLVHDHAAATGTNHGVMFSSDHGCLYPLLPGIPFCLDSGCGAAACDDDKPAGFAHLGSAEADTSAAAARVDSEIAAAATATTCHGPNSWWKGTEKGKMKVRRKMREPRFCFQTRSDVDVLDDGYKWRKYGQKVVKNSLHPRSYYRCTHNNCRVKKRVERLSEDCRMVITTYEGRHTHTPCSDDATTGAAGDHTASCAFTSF
row,Sequence,binding signal
1,AAACAATCCGACGGCCCGTATTCCGTGGTCCACGGCCACGCGGAGTCACCTAGTGCAG,9020 fluorescence intensity (a.u.)
2,CTCCTCTTCTTCTCTTCTCCTTCGTTGGGCGTGGGCGTCGCGGAGTCACCTAGTGCAG,12400 fluorescence intensity (a.u.)
3,GACCTTTGGGTAGGGGTGGGGATGGGGCGAAATTACTAAACGGAGTCACCTAGTGCAG,30300 fluorescence intensity (a.u.)
4,GATTGGTTGAAAATGTTTCTATTCTTAATGAATATCCTATCGGAGTCACCTAGTGCAG,8080 fluorescence intensity (a.u.)
5,CTGCGTTTATTTGGGTTTATTTGGGGCTGAGAGAGTACATCGGAGTCACCTAGTGCAG,13800 fluorescence intensity (a.u.)
6,GCAGCATCACCCGCAGCCGCCGCCGCCGCCGCCATGGACTCGGAGTCACCTAGTGCAG,10100 fluorescence intensity (a.u.)
7,CTTCTATTTTCTTTCTGCTCTTCTCTTCTCTTGTCTACTTCGGAGTCACCTAGTGCAG,10300 fluorescence intensity (a.u.)
8,AGGGGCGGAACTGGGTAGGCAGGGTGGGTTATATTTGAGCCGGAGTCACCTAGTGCAG,10500 fluorescence intensity (a.u.)
9,TCTGCTTCTTCATCCTCGTGCTCTGCTTCTCTCTTCTTCCCGGAGTCACCTAGTGCAG,8980 fluorescence intensity (a.u.)
10,TAATACTCCTACTATGGACTTGTTCTCCGTGTTGCTTATTCGGAGTCACCTAGTGCAG,10200 fluorescence intensity (a.u.)
11,TATTGGAACTATTACGACCACATGCTCTCTTCCTACTCTCCGGAGTCACCTAGTGCAG,9770 fluorescence intensity (a.u.)
12,GGGAGATTTGTTGCAACGGAGGGCATTGAGTGGTGGGGACCGGAGTCACCTAGTGCAG,8570 fluorescence intensity (a.u.)
13,TGGGTTTGTGGGTTATGTTTCGGTGCGTGCCGATAGTATACGGAGTCACCTAGTGCAG,14300 fluorescence intensity (a.u.)
14,GGAGGGCGGTGGCGAGGGCGGCGGTGGCGCGGATGCTGGACGGAGTCACCTAGTGCAG,8960 fluorescence intensity (a.u.)
15,CTCTGTAATATATCATTATGACTGCTAATTCGTCTATTTTCGGAGTCACCTAGTGCAG,8080 fluorescence intensity (a.u.)
16,ATTTTTTAAGTGTACGTTGTTGTTGACTTTTTTTATTAACCGGAGTCACCTAGTGCAG,14400 fluorescence intensity (a.u.)
17,TATTTAACACCGTTGACTTTTTAGCACATGTTTGACCGTTCGGAGTCACCTAGTGCAG,38200 fluorescence intensity (a.u.)
18,ACACTTTGACTCTTTGATTTAGTAAGCTCGAGTTTATTTTCGGAGTCACCTAGTGCAG,9030 fluorescence intensity (a.u.)
19,AGATGATGTCATTGACCATACAAGTTGAAAATAGGAGCAACGGAGTCACCTAGTGCAG,63300 fluorescence intensity (a.u.)
20,CTTTTCCTGCTTGGTTCGTTACTCCTGTTTAATTATTATTCGGAGTCACCTAGTGCAG,14600 fluorescence intensity (a.u.)
21,GGCGGCGGCGGAGGAGGAGGAGGGGAGGGGAGCACGAGCGCGGAGTCACCTAGTGCAG,17400 fluorescence intensity (a.u.)

row,Sequence,binding signal
1,GCTCTTATCCCGAGCTCGTGTCACTGGTGGGGTGGGGCCCCGGAGTCACCTAGTGCAG,16600 fluorescence intensity (a.u.)
2,ACCTTGGACAACTGACTTCTCTACAGACATTAACCTTTTTCGGAGTCACCTAGTGCAG,8730 fluorescence intensity (a.u.)
3,TTCGGGGAGGGTTTTCGGGGACAGCAGCTGCGGGCTTAAACGGAGTCACCTAGTGCAG,18700 fluorescence intensity (a.u.)
4,CCGCATCCTTCTTGGACTTCTGTTTTGTTGTTGGCCATGGCGGAGTCACCTAGTGCAG,11100 fluorescence intensity (a.u.)
5,AACACTCACATCAAGTCATCAACCGACCTTGTCAAGTCAACGGAGTCACCTAGTGCAG,10600 fluorescence intensity (a.u.)
6,TATATATACACACACACACAAACACACACACACACACACACGGAGTCACCTAGTGCAG,8720 fluorescence intensity (a.u.)
7,CTCCCTCCGTTTCAAAATGTTTGACACCGTTGACTTTTTACGGAGTCACCTAGTGCAG,28300 fluorescence intensity (a.u.)
8,TCTTGCGACGATCGTGTGGGGTGGGTTCGTGTGCTCTCTCCGGAGTCACCTAGTGCAG,19500 fluorescence intensity (a.u.)
9,CTGCTGTGTTGCACATTTTTCTGCTCTGTATACCTATAATCGGAGTCACCTAGTGCAG,12200 fluorescence intensity (a.u.)
10,AGTTGTCCTGCTTTTTTGCTTTCCTAATCTGTTTCCATTTCGGAGTCACCTAGTGCAG,13300 fluorescence intensity (a.u.)
11,TCGACAATGTCACTCCATCATATCATGGCCAAAATATAACCGGAGTCACCTAGTGCAG,8140 fluorescence intensity (a.u.)
12,TGGTTCTTTGATCTTTTAATTTTGTTTGTTTGTTTGTTTTCGGAGTCACCTAGTGCAG,12800 fluorescence intensity (a.u.)
13,TACTGCAACTCTGCAAGCACATTGATCAATCGATCAATCCCGGAGTCACCTAGTGCAG,8450 fluorescence intensity (a.u.)
14,AGGGGAGAGGAGGGGAGGCGGCGCGGCGGCGAGGAGGGGACGGAGTCACCTAGTGCAG,10200 fluorescence intensity (a.u.)
15,GTGTTGTGTTCATCTCCTTCGTTTACTTCTCTTCTCCTCTCGGAGTCACCTAGTGCAG,11500 fluorescence intensity (a.u.)
16,ACTTTAGTTTTTTTCCGTTGCAGCACACGGTTTTTTTTAACGGAGTCACCTAGTGCAG,9170 fluorescence intensity (a.u.)
17,GCTCTGAATTTTATTTTTTCCGCTTCTTGATTTCTTCGTTCGGAGTCACCTAGTGCAG,9450 fluorescence intensity (a.u.)
18,GTGGAGGCGCGGTGGGGTGGGGAAGGAGTGTGTTTCGTGTCGGAGTCACCTAGTGCAG,15500 fluorescence intensity (a.u.)
19,GATGGATGGGGTGGGGACTGGGGATGGATGGAGGCGGCGGCGGAGTCACCTAGTGCAG,21300 fluorescence intensity (a.u.)
20,TTGGGAGGGAGAGTGGTAAAGGGTGCTGGGGCTTTGGCTGCGGAGTCACCTAGTGCAG,8840 fluorescence intensity (a.u.)
21,ATCTTTTTACCCAATTCTTGATCACTCTTCTTGGTCGTTCCGGAGTCACCTAGTGCAG,8060 fluorescence intensity (a.u.)
